GRIN3A LBD mod: binders of NR3A ligand-binding domain, primary screen, biophysical, differential scanning fluorimetry, uHTS | AID 1259313, 2017 | 340,000 tested, 2.5% active | Tm shift relative to glycine control, % at 25 µM | Glutamate receptor ionotropic, NMDA 3A (GRIN3A) ligand-binding domain | NR3A LBD differential scanning fluorimetry, Tm shift; 0% = protein alone, 100% = glycine-bound protein;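 active = melting temperature shift of at least 10% of the positive control shift, at one fixed dose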
MPTP inh: mitochondrial permeability transition pore inhibitors, primary screen, biochemical, isolated mouse mitochondria, absorbance; Ca2+ swelling absorbance, 30 min; inhibition, % at 10 µM; 360,000 tested, 1.4% active; AID 602449, 2012;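 active = inhibition of 50% or more, scaled per plate between neutral and stimulator controls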
CRFBP-R2 agonist: agonists of CRF-BP/CRF-R2 complex, primary screen, cell-based, HEK293, calcium dye fluorescence, uHTS; CRF-binding protein / CRF receptor 2 complex (human); calcium dye fluorescence (FLIPR); percent of saturating CRF peptide response; activation, % at 13.2 µM; 350,000 tested, 0.46% active; AID 588473, 2011;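 active = activation of at least 50%, plus an integration ratio under a set limit after plate pattern correction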
CRFBP-R2 block: antagonists of CRF-BP/CRF-R2 complex, primary screen, cell-based, HEK293, calcium dye fluorescence, uHTS. CRF-induced calcium fluorescence. inhibition, % at 11.8 µM. 350,000 tested, 0.59% active;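 active = inhibition of the ligand-induced calcium signal above about 50% at the single tested concentration, limit read from the data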
TMEM16A inh: TMEM16A chloride channel inhibitors, primary screen, cell-based, HTS. normalized B-score (activity score, 25-100; higher = stronger inhibition) at 10 µM. 310,000 tested, 1.2% active. HEK293 TMEM16A/YFP iodide influx fluorescence, ionomycin. AID 588511, 2011. Anoctamin-1 (Mus musculus), Q8BHY3;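 active = ratio plate-corrected score three or more library SD toward inhibition, starting fluorescence score within five deviations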;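 also: score derived from kinetic fluorescence span divided by baseline fluorescence per well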
Target sequence (Q8BHY3 whole entry, looked up): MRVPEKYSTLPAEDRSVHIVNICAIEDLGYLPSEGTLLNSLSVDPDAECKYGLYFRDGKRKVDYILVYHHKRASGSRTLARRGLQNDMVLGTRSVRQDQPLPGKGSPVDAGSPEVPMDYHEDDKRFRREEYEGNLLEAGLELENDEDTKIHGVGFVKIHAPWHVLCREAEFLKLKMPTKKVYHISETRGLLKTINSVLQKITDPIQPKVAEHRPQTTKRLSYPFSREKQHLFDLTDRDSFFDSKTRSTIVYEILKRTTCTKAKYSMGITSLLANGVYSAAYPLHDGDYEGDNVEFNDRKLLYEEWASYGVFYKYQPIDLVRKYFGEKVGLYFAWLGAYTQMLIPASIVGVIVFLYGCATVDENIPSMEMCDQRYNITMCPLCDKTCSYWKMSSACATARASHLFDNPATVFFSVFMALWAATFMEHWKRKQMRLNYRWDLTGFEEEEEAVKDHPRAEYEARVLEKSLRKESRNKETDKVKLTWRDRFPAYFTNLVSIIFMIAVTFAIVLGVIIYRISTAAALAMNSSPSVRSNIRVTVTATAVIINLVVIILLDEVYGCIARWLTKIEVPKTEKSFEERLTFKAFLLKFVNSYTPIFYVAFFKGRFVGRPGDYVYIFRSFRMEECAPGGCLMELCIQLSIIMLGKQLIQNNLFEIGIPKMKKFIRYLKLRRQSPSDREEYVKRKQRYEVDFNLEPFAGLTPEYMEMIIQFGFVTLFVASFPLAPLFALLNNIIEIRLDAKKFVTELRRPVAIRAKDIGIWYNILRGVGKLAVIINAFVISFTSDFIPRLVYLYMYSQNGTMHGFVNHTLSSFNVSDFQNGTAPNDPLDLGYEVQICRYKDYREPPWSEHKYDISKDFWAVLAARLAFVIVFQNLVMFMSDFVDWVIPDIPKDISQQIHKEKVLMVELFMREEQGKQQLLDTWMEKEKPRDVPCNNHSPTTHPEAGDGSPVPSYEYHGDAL
ANO1 activ: TMEM16A chloride channel activators or potentiators, primary screen, cell-based, HTS; Anoctamin-1 (Mus musculus), Q8BHY3; HEK293 TMEM16A/YFP-H148Q/I152L, iodide quench fluorescence; hits give low values; B-score at 10 µM; 340,000 tested, 0.3% active;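 active = fluorescence-ratio B-score plate-corrected deviation score at least 3 library SD below zero, with starting fluorescence score within 5 deviations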;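 also: channel opened by trigger with iodide after compound preincubation; score built on the fluorescence ratio of max minus min over baseline; more negative score means more quench and so TMEM16A activation or potentiation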
Of the large screens only hits and unclear results are named; the others gave an inactive call. Rows were chosen to be rich in hits. Some 5.1% of all compounds tested hit in one or more screens of this group.

Cc1nc2cc(C(=O)NCc3ccc4c(c3)OCO4)ccc2n1-c1ccc(Br)cc1	CRFBP-R2 block 65.2
COc1ccc(/C=N/n2cnc3c(sc(=S)n3-c3ccccc3)c2=O)cc1	GRIN3A LBD mod 16
Cc1c(NC2=C(Cl)C(=O)N(c3ccccc3Cl)C2=O)c(=O)n(-c2ccccc2)n1C	CRFBP-R2 block 52.8
O=C(c1cccc(C(=O)N2CCN(Cc3ccccc3)CC2)c1)N1CCN(Cc2ccccc2)CC1	TMEM16A inh 25
CCOc1ccc(C(=O)Nc2ccc(NC(=O)c3ccccc3)c(C)c2)cc1[N+](=O)[O-]	GRIN3A LBD mod 18
CC(=O)C1=C(O)C(=O)N(c2cc(C(C)(C)C)on2)C1c1ccc(C(C)C)cc1 (stereo unspecified)	CRFBP-R2 agonist 64
Fc1ccccc1OCCCCN1CCCCC1	none
COc1ccc(OCC(=O)Nc2ccc(NC(=O)c3cccs3)cc2)cc1	GRIN3A LBD mod 32.3
C/C(=N\NC(=O)c1ccc(C)cc1C)c1ccc2c(c1)Nc1ccccc1S2	GRIN3A LBD mod 11.6
Cc1cc(C)cc(C(=O)Nc2ccc(NC(=O)c3cccs3)cc2)c1	GRIN3A LBD mod 26.9
O=C(CSc1nnc(-c2cccc(Br)c2)o1)NCC1CCCO1 (stereo unspecified)	none (no result: GRIN3A LBD mod, TMEM16A inh, ANO1 activ)
Cc1ccc2[nH]c(C(=O)N/N=C/c3ccccc3C(=O)O)c(-c3ccccc3)c2c1	CRFBP-R2 agonist 72.2
COc1ccc(N/N=C(\C#N)C(N)=O)cc1	none
O=C(Nc1ccc2oc(=O)ccc2c1)c1cc2ccccc2o1	none
O=C(CCC(=O)Nc1ccc(F)cc1)N/N=C/c1ccc(O)cc1O	none
O=c1[nH]cc(S(=O)(=O)Nc2ccc3c(c2)OCO3)c(=O)[nH]1	none
Cn1c(N2CCN(c3ccccn3)CC2)nc2c1c(=O)n(Cc1ccc(Cl)cc1)c(=O)n2C	TMEM16A inh 100
Cc1ccc(O)c(NC(=S)NC(=O)/C=C/c2ccco2)c1	none
COc1ccc(S(=O)(=O)N2CCOCC2)cc1NC(=O)c1c(C)noc1C	none (no result: GRIN3A LBD mod, TMEM16A inh, ANO1 activ)
CCOc1ccc2nc(NC(=S)N(C)C)sc2c1	GRIN3A LBD mod 30.2
O=C1C=C(c2ccc3cc[nH]c3c2)C[C@@H](c2ccc3c(c2)OCO3)C1	GRIN3A LBD mod 21.0 (no result: TMEM16A inh)
COC(=O)C1CCN(CC(=O)Nc2ccc(C(=O)Nc3ccccc3OC)cc2)CC1	none (no result: TMEM16A inh)
C[C@H]1CN([C@@H](C)CO)C(=O)c2cccc(NC(=O)Nc3ccc(C(F)(F)F)cc3)c2O[C@@H]1CN(C)C(=O)Nc1ccc(F)cc1	GRIN3A LBD mod 20.6 (no result: TMEM16A inh)
Cc1cc(C(=O)CSc2nnc(-c3ccc(Cl)cc3)n2C)c(C)n1CC1CCCO1 (stereo unspecified)	none
O=C(NCCOc1nc(N2CCOCC2)nc(N2CCOCC2)n1)Nc1ccc(Cl)cc1	ANO1 activ -14.6
O=C(NCCc1ccccc1)c1ccc(S(=O)(=O)N2CCCC2)cc1	none (no result: TMEM16A inh)
Cc1ccc(S(=O)(=O)N2CCCCC2CCNC(=O)C(=O)NCc2ccco2)cc1 (stereo unspecified)	GRIN3A LBD mod 18
CCCc1c(C)nn(C(=O)/C(C#N)=N/Nc2ccccc2[N+](=O)[O-])c1C	GRIN3A LBD mod 15
CCCOc1ccc(C(=O)NNC(=S)NC(=O)c2cccs2)cc1	CRFBP-R2 agonist 112.9, TMEM16A inh 100
COc1ccc2c(c1)[C@H]1[C@H](CO2)[C@H](c2ccccc2)[C@]2(C)C(=O)N(CC3CCCO3)CC(=O)N12 (stereo partly specified)	none (no result: TMEM16A inh)
CC(OC(=O)/C(C#N)=C/c1ccc(N(C)C)cc1)C(=O)N(C)Cc1ccccc1 (stereo unspecified)	CRFBP-R2 agonist 62.7, ANO1 activ -10.1
Cc1ccc(S(=O)(=O)N2CCC(C(=O)OCC(=O)NCCc3ccccc3)CC2)cc1C	none
COc1ccc([C@H]2CC(=O)C=C(c3ccc(Cl)c(C(F)(F)F)c3)C2)cc1OC	none (no result: TMEM16A inh)
CCSc1nnc(NC(=O)C2CCCN(C(=O)c3ccc(Cl)cc3)C2)s1 (stereo unspecified)	none (no result: GRIN3A LBD mod, TMEM16A inh, ANO1 activ)
